The full ranking holds about 25,000 sequences; the median of “ln(normalized median fluorescence intensity)” is about 6.7, and the highest 2% start at about 10. Shown is part of a subset that was picked to be rich in the highest values.
system: PfHDP1 homeodomain (GST-tagged); test: gcPBM binding intensity (ln(normalized median fluorescence intensity)); higher = stronger DNA binding
Summary of the method: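 Alexa488 anti-GST antibody, scanned at 488 nm, detected GST-tagged P. falciparum DNA-binding domains that had been expressed in E. coli and incubated for 1 h on an Agilent 4 × 180k array. The array carried primer-extended double-stranded 36-bp intergenic genomic probes and negative controls. Binding intensity is the highest Masliner-normalised natural-log median intensity across replicate spots of either orientation of each probe.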

| Sequence | gcPBM binding intensity (ln) |
| --- | --- |
| GAAAAGCAGATAAATGTGCACATATATGTTTGTATA | 10.8 |
| TAATAAAATATGTACGTGCACATAATTATACTAAAA | 10.5 |
| TTTTTCTTAAAAAATTGTACACATATATATATATAT [XGTACX_site542] | 9.21 |
| AAAGTAGGCTTATATGCACACTTTGAAATATTATAA [CACACA_site5117] | 9.77 |
| TTTTTTTCTAATTATGCACACATATCAAAATATTCA [CACACA_site8886] | 10.2 |
| TAATATTCAATTATACGTACACATATATATATATAT [XGTACX_site4245] | 9.22 |
| ATATAAATACGGTGTGCACACACATAATATATATAT [CACACA_site2271] | 11.1 |
| TATGAAATATCGTGCACACACGAATAATATAAGAAT [CACACA_site4842] | 9.21 |
| TTATATTTAGTATATGCACACTTTATGTTTGTTATT [CACACA_site5163] | 9.53 |
| TTGTGTTATCCTTTTTTAGATCAACTATTTTTATTC [CACACA_negctrl_site145] | 6.32 |
| TACAATTTAAAACACACACACAATAATACATATATA [CACACA_site1251] | 6.89 |
| TTTTTTTTTTATTAATGTACAAGATATATAATGTTA [XGTACX_site4809] | 6.16 |
| AAGAAAATATAAAATGCACACTATAAATTGTATATA [CACACA_site7928] | 9.72 |
| TGTAAATTATAACGTGCACACATATTTAAAATGAAA [CACACA_site8915] | 9.88 |
| GTTTATTTATTTTATGTGCACATATAACAAAAAAAA | 10.7 |
| GAAATAATAAATTAAAAATCGTTTATAACATTTAAC [CACACA_negctrl_site425] | 6.21 |
| AACTGAGAAACCGAAGTGCAATATGTATATATACAT | 9.08 |
| TAAATTGGTGCAAAGTGTACATATATATCTTTCCTA [XGTACX_site5458] | 10.4 |
| CTCTTCTATATATAAGCATGCATTCATAATAATTTA [TGCATGCA_site679] | 7.04 |
| ATACATTTATTGTATTGTACATAATATTATATATTC [XGTACX_site7115] | 6.55 |

| Sequence | gcPBM binding intensity (ln) |
| --- | --- |
| TTTAGTGAGTTTGTTGTGCACTGAAAAAATTACAAT | 10.4 |
| TAAATTATAACGTGCACACATATTTAAAATGAAATG [CACACA_site2820] | 10 |
| ATATATATATAGTGCACACTTAAGAATATAAAGAGG [CACACA_site1151] | 10.7 |
| AAAAATAATGCACATATATATAATATGTATATGTAT [CACACA_negctrl_site443] | 11.1 |
| ACATTCTGATGGTGATTATTAATTATTACAAAAATT [CACACA_negctrl_site283] | 6.01 |
| GTATATATATATATATGCAAATGTATAAATCTACAT [CACACA_negctrl_site546] | 7.32 |
| AGAAAAAAAATGTATACACACAAATATAAAGAAGGA [CACACA_site3806] | 7.09 |
| ACATAAAATTGGAGCAAACACACAAGGTTGAAATTA [CACACA_site505] | 7.16 |
| GATTTATACAAATATGTACACACTAATTATATATTA [CACACA_site8045] | 6.9 |
| ATTGAATATGTAAATGCACACCAAAAAAAAAAAAAA [CACACA_site9189] | 9.61 |
| ATATATATAAAATGTTGTACATATATATAAATAATA [XGTACX_site1661] | 6.15 |
| ATTTTTTTTTTTTTATGTACATATAGGTGCAAATCA [XGTACX_site6748] | 11.1 |
| TATATATATATATATATTAATAATTAATATAAAAGA [XGTACX_negctrl_site32] | 9 |
| TATATATATATATATGTGCACATTTTATTAAAATGT | 10.2 |
| CTTATGTGCATACCTACACACTTACAGATATATATA [CACACA_site5622] | 9.61 |
| TATATTAAACTTTGCACACATAATTTAACTACAAAG [CACACA_site3441] | 10.5 |
| AAAATATAATATAATGCACACATAAAAAAAAAATCA [CACACA_site7922] | 10.2 |
| AATATTATTATTATTACACACACAATTATATTTACC [CACACA_site8061] | 6.61 |
| TATTAATTATAAGATGCATGTGCAAAAATATGTTCC [TGCATGCA_site51] | 10.2 |
| TATATATATATATATTTTTTTTTTTTATGCACATGG [CACACA_negctrl_site1573] | 10.1 |

| Sequence | gcPBM binding intensity (ln) |
| --- | --- |
| GATAATAATAAACAACCACACACAAAAAAACAAAAA [CACACA_site9074] | 7.01 |
| AAATTATAAAATAACTGTACCAATCCTTTTTTTTTA [XGTACX_site2229] | 5.84 |
| ATATGTAAAATGAAGATACATACATACATACATACA [CACACA_negctrl_site715] | 7.53 |
| ACATCATAAAATTTATGTACACATTTTTAATTATAC [XGTACX_site7759] | 6.51 |
| ATACTGTATAGTCGCACACAAAAATATAAAATATTT [CACACA_site6004] | 6.65 |
| GTAATTTTTTTCTATACACACATATCTATAATATAT [CACACA_site7284] | 6.94 |
| TCTTTCCTTATTAAAACACACAAATACATTATTTAA [CACACA_site2147] | 6.7 |
| GATCAAAATTATAGAAGTACTTTATATAAATAAAAT [XGTACX_site8161] | 6.41 |
| TATTCAACATAATATGCACACAAAAATTATGGAACG [CACACA_site8660] | 9.99 |
| AATAAAATGGAATACGGTACACATAATCCTAAAATG [XGTACX_site926] | 6.4 |
| TAATTTTTCCTTTTTGCACACATTAACGTCGACGAA [CACACA_site4025] | 10.8 |
| TATGCACACAATATATGTACTTATATATTTTAAAAA [XGTACX_site5482] | 9.96 |
| TTATAATAGTTAATATGTACATATTTAATAAATAAT [XGTACX_site3183] | 6.23 |
| AAATATTTTTTAATGTGTACATAGAACATATATATA [XGTACX_site3136] | 6.59 |
| TAGAAATATATAAATTGTACATGTTTGTATAATATA [XGTACX_site2097] | 6.44 |
| CATGAATATTTTAATGTGCACATTTATCATTATATG | 10.6 |
| CAATGTTAATATAATACACACAATATGTATTTGTCT [CACACA_site1162] | 6.8 |
| TATATATATTAAAAACGTACAAAATAAGAATTAATT [XGTACX_site5979] | 6.8 |

Source: the supplement of paper PMC11417369
